About 79,000 compounds went through this panel and 15% of them were active in at least one assay; those are over-represented in the sample as a whole. Unmarked numbers belong to inactive results. Calls of active or inactive are those of the source. Cut-off read from the data, not from the text of the source: active = growth inhibition above about 70%; inactive = the rest.

Experiment [1] can be described thus: NCI Yeast Anticancer Drug Screen. Data for the rad50 strain (AID 155).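 Note: 0% = growth of vehicle-only cultures of the same strain.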 Conditions: S. cerevisiae rad50 strain growth inhibition, active compounds read high. The method, boiled down: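 Genetically altered yeast (DNA repair pathway); compound treatment; growth inhibition vs vehicle ctrl.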
A short description of experiment [2]: NCI Yeast Anticancer Drug Screen. Data for the mec2-1 strain (AID 157). Conditions: S. cerevisiae mec2-1 strain, active compounds read high. In outline:
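Test agents were screened against the mec2-1 yeast strain, with defined DNA repair or cell cycle alteration. Growth was scored as inhibition against vehicle-only controls.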

Experiment [3] in a line: NCI Yeast Anticancer Drug Screen. Data for the sgs1 mgt1 strain (AID 161).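 Note: 0% = growth of cultures given vehicle only.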 Conditions: S. cerevisiae sgs1 mgt1 strain, active compounds read high. In outline: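 Genetically altered yeast, compound exposure, growth inhibition relative to vehicle.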
Experiment [4] in a line: NCI Yeast Anticancer Drug Screen. Data for the cln2 rad14 strain (AID 165).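 Note: 0% = growth equal to vehicle treated cultures.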 Conditions: S. cerevisiae cln2 rad14 strain, active compounds read high. The method, boiled down:
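Growth of compound-exposed yeast (cln2 rad14 genotype) measured and expressed as inhibition relative to vehicle.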

Experiment [5] is described as follows: NCI Yeast Anticancer Drug Screen. Data for the bub3 strain (AID 167). Conditions: S. cerevisiae bub3 mutant strain, active compounds read high. The method, boiled down:
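Yeast carrying a defined mutation is treated with each compound, and growth is compared with that of vehicle-exposed cells to give inhibition.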

Experiment [6] in a line: NCI Yeast Anticancer Drug Screen. Data for the mlh1 rad18 strain (AID 175). Conditions: S. cerevisiae mlh1 rad18 strain growth inhibition, active compounds read high. The method, boiled down:
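In this whole-cell yeast screen, a strain with altered DNA damage repair is challenged with compound, and its growth is measured against matched vehicle-treated controls.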

[7] abbreviates: at 5.0 µM (retest, dose inferred, filed as 0.5).
Setting [8] is: at 50.0 µM (retest, dose inferred, filed as 5.0).

Turning to `C=C1C[C@H]2C=Nc3cc(OCCCOc4cc5c(cc4OC)C(=O)N4CC(=C)C[C@H]4C=N5)c(OC)cc3C(=O)N2C1`, the growth inhibition in experiment [1] (setting [7]) was 92% (active); in experiment [1] (setting [8]), 95% (active); in experiment [1] (at 50.0 µM), 98.3% (active); in experiment [2] (setting [7]), 94% (active); in experiment [2] (setting [8]), 97% (active); in experiment [2] (at 50.0 µM), 98.7% (active). Also, the growth inhibition in experiment [3] (setting [7]) is 88% (active); in experiment [3] (setting [8]) it was 94% (active); in experiment [3] (at 50.0 µM), 97.7% (active); in experiment [4] (setting [7]), 92% (active); in experiment [4] (setting [8]) it was 97% (active); in experiment [4] (at 50.0 µM) it was 98.3% (active). Also, the growth inhibition is 86% (active) in experiment [5] (setting [7]); 95% (active) in experiment [5] (setting [8]); 98.6% (active) in experiment [5] (at 50.0 µM); 92% (active) in experiment [6] (setting [7]); 95% (active) in experiment [6] (setting [8]); 98.7% (active) in experiment [6] (at 50.0 µM).
In the case of `O=c1onc(-c2ccc(Cl)cc2)c2ccccc12`, the growth inhibition was 8% in experiment [1] (setting [7]); 3% in experiment [1] (setting [8]); 6.6% in experiment [1] (at 50.0 µM); 4% in experiment [2] (setting [7]); 3% in experiment [2] (setting [8]); 16.4% in experiment [2] (at 50.0 µM). In addition, the growth inhibition in experiment [3] (setting [7]) was 7%; in experiment [3] (setting [8]) it was 5%; in experiment [3] (at 50.0 µM) it was -1.2%; in experiment [4] (setting [7]), 5%; in experiment [4] (setting [8]) it was 6%; in experiment [4] (at 50.0 µM) it was 82.7% (active). For the same compound, the growth inhibition was 2% in experiment [5] (setting [7]); 6% in experiment [5] (setting [8]); 14.4% in experiment [5] (at 50.0 µM); -1% in experiment [6] (setting [7]); 4% in experiment [6] (setting [8]); 8.15% in experiment [6] (at 50.0 µM).
`COc1ccc(C(=O)C2OC2c2ccccc2)cc1` (stereo not given): the growth inhibition in experiment [1] (setting [7]) is -2%; in experiment [1] (setting [8]), 23%; in experiment [1] (at 50.0 µM), 42.4%; in experiment [2] (setting [7]), -6%; in experiment [2] (setting [8]), 9%; in experiment [2] (at 50.0 µM), 15.4%. Moreover, the growth inhibition in experiment [3] (setting [7]) is -1%; in experiment [3] (setting [8]), 20%; in experiment [3] (at 50.0 µM), 30%; in experiment [4] (setting [7]), -32%; in experiment [4] (setting [8]), 3%; in experiment [4] (at 50.0 µM) it was 20.1%. In addition, the growth inhibition in experiment [5] (setting [7]) was 3%; in experiment [5] (setting [8]), 18%; in experiment [5] (at 50.0 µM), 58.5%; in experiment [6] (setting [7]) it was 7%; in experiment [6] (setting [8]), 59%; in experiment [6] (at 50.0 µM) it was 34.7%.
With `CN(NC1OC(=O)c2ccccc21)c1ccc(C(F)(F)F)cc1[N+](=O)[O-]` (stereo not given), the growth inhibition in experiment [1] (setting [7]) is 46%; in experiment [1] (setting [8]) it was 39%; in experiment [1] (at 50.0 µM), 65.7%; in experiment [2] (setting [7]) it was 33%; in experiment [2] (setting [8]), 36%; in experiment [2] (at 50.0 µM) it was 54.2%. Also, the growth inhibition was 43% in experiment [3] (setting [7]); 49% in experiment [3] (setting [8]); 55.1% in experiment [3] (at 50.0 µM); 25% in experiment [4] (setting [7]); 31% in experiment [4] (setting [8]); 71.2% (active) in experiment [4] (at 50.0 µM). Moreover, the growth inhibition is 43% in experiment [5] (setting [7]); 69% in experiment [5] (setting [8]); 36.2% in experiment [5] (at 50.0 µM); 47% in experiment [6] (setting [7]); 48% in experiment [6] (setting [8]); 54.5% in experiment [6] (at 50.0 µM).
Regarding `O=C1c2cc([N+](=O)[O-])cc3cc([N+](=O)[O-])cc(c23)C(=O)N1CCNCCN1C(=O)c2cc([N+](=O)[O-])cc3cc([N+](=O)[O-])cc(c23)C1=O`, the growth inhibition in experiment [1] (setting [7]) was 86% (active); in experiment [1] (setting [8]), 92% (active); in experiment [1] (at 50.0 µM) it was 81.2% (active); in experiment [2] (setting [7]), 42%; in experiment [2] (setting [8]), 89% (active); in experiment [2] (at 50.0 µM), 89.2% (active). Moreover, the growth inhibition in experiment [3] (setting [7]) is 64%; in experiment [3] (setting [8]), 94% (active); in experiment [3] (at 50.0 µM), 42.4%; in experiment [4] (setting [7]), 62%; in experiment [4] (setting [8]) it was 90% (active); in experiment [4] (at 50.0 µM) it was 70.3% (active). Moreover, the growth inhibition is 61% in experiment [5] (setting [7]); 92% (active) in experiment [5] (setting [8]); 92.3% (active) in experiment [5] (at 50.0 µM); 56% in experiment [6] (setting [7]); 92% (active) in experiment [6] (setting [8]); 76.3% (active) in experiment [6] (at 50.0 µM).
In the case of `CN=c1sc2c(n1C)C(=O)c1ccccc1C2=O`, the growth inhibition in experiment [1] (setting [7]) was 26%; in experiment [1] (setting [8]), 48%; in experiment [1] (at 50.0 µM) it was 82.6% (active); in experiment [2] (setting [7]), 17%; in experiment [2] (setting [8]) it was 40%; in experiment [2] (at 50.0 µM) it was 75.7% (active). Besides, the growth inhibition in experiment [3] (setting [7]) is 31%; in experiment [3] (setting [8]) it was 49%; in experiment [3] (at 50.0 µM), 87.8% (active); in experiment [4] (setting [7]) it was 21%; in experiment [4] (setting [8]) it was 23%; in experiment [4] (at 50.0 µM) it was 25.6%. The growth inhibition in experiment [5] (setting [7]) was 28%; in experiment [5] (setting [8]), 64%; in experiment [5] (at 50.0 µM) it was 65.9%; in experiment [6] (setting [7]), 23%; in experiment [6] (setting [8]), 54%; in experiment [6] (at 50.0 µM) it was 80.8% (active).
Take `COc1ccc(-c2nc(C)[nH]c(=O)c2Cc2c(O)ccc3ccccc23)cc1`: the growth inhibition in experiment [1] (setting [7]) is 3%; in experiment [1] (setting [8]), 50%; in experiment [1] (at 50.0 µM), 98.5% (active); in experiment [2] (setting [7]), -4%; in experiment [2] (setting [8]), 4%; in experiment [2] (at 50.0 µM), 10.3%. In addition, the growth inhibition in experiment [3] (setting [7]) was 1%; in experiment [3] (setting [8]) it was 8%; in experiment [3] (at 50.0 µM), 97.8% (active); in experiment [4] (setting [7]), 4%; in experiment [4] (setting [8]) it was 7%; in experiment [4] (at 50.0 µM) it was 22%. In addition, the growth inhibition in experiment [5] (setting [7]) is 0%; in experiment [5] (setting [8]) it was 1%; in experiment [5] (at 50.0 µM), 4.45%; in experiment [6] (setting [7]), 2%; in experiment [6] (setting [8]), 2%; in experiment [6] (at 50.0 µM), 97% (active).
`[N-]=[N+]=Nc1c(-c2ccccc2)c(Cl)nc2ccccc12`: the growth inhibition in experiment [1] (setting [7]) was 11%; in experiment [1] (setting [8]) it was 99% (active); in experiment [1] (at 50.0 µM) it was 76% (active); in experiment [2] (setting [7]), -7%; in experiment [2] (setting [8]), 98% (active); in experiment [2] (at 50.0 µM), 76.1% (active). For the same compound, the growth inhibition is -4% in experiment [3] (setting [7]); 98% (active) in experiment [3] (setting [8]); 85.2% (active) in experiment [3] (at 50.0 µM); 20% in experiment [4] (setting [7]); 98% (active) in experiment [4] (setting [8]); 82.9% (active) in experiment [4] (at 50.0 µM). The growth inhibition is -33% in experiment [5] (setting [7]); 97% (active) in experiment [5] (setting [8]); 87.4% (active) in experiment [5] (at 50.0 µM); 2% in experiment [6] (setting [7]); 98% (active) in experiment [6] (setting [8]); 87.2% (active) in experiment [6] (at 50.0 µM).
In the case of `COc1cc(C)cc2c(-c3c(O)cc(O)c4c3C[C@H](C)N[C@H]4C)cc(-c3cc(-c4c(O)cc(O)c5c4C[C@H](C)N[C@H]5C)c4cc(C)cc(OC)c4c3O)c(O)c12`, the growth inhibition was -6% in experiment [1] (setting [7]); 27% in experiment [1] (setting [8]); -28.4% in experiment [1] (at 50.0 µM); -10% in experiment [2] (setting [7]); -12% in experiment [2] (setting [8]); -27.8% in experiment [2] (at 50.0 µM). Further, the growth inhibition in experiment [3] (setting [7]) was -14%; in experiment [3] (setting [8]), -7%; in experiment [3] (at 50.0 µM), 18.7%; in experiment [4] (setting [7]), 0%; in experiment [4] (setting [8]), 1%; in experiment [4] (at 50.0 µM), 87% (active). Also, the growth inhibition in experiment [5] (setting [7]) is 0%; in experiment [5] (setting [8]), -23%; in experiment [5] (at 50.0 µM), -48.5%; in experiment [6] (setting [7]) it was -18%; in experiment [6] (setting [8]), 27%; in experiment [6] (at 50.0 µM), 2.7%.
Take `CC1OC(Oc2c(-c3ccc(O)c(O)c3O)oc3cc(O)ccc3c2=O)C(O)C(O)C1O` (stereo not given): the growth inhibition in experiment [1] (setting [7]) was -4%; in experiment [1] (setting [8]), -2%; in experiment [1] (at 50.0 µM), 14.4%; in experiment [2] (setting [7]) it was -10%; in experiment [2] (setting [8]), -5%; in experiment [2] (at 50.0 µM), 9.6%. Further, the growth inhibition is -5% in experiment [3] (setting [7]); 8% in experiment [3] (setting [8]); 17.6% in experiment [3] (at 50.0 µM); 3% in experiment [4] (setting [7]); -6% in experiment [4] (setting [8]); 2.9% in experiment [4] (at 50.0 µM). Also, the growth inhibition is -3% in experiment [5] (setting [7]); -3% in experiment [5] (setting [8]); -12.7% in experiment [5] (at 50.0 µM); -5% in experiment [6] (setting [7]); -8% in experiment [6] (setting [8]); 27.8% in experiment [6] (at 50.0 µM).
